# Experimental data published in PubChem BioAssay (NCATS).
# Results filed as inconclusive are left out. Unmarked numbers belong to inactive results. Calls come from the whole dose curve; as a rule, active = well fitted curve in the direction sought with a large enough effect in the signal ratio, with a control signal flat (not every such curve was filed as active); inconclusive = small, poorly fitted or top-dose-only effect, or a change in a side signal; inactive = no such curve, though single readings can be large or run the other way; the % refers to the signal ratio.
# Assay: qHTS Assay for Identification of Small Molecule Inducers of Hypoxia Response (AID 2120); note: 0% is about no effect
# Conditions: hypoxia response reporter cells, beta-lactamase ratio readout; series mostly up to 104 µM; activation: at the top concentration
# Description: NIH Chemical Genomics Center [NCGC]
# NIH Molecular Libraries Screening Centers Network [MLSCN]
# National Institutes of Environmental Health Sciences [NIEHS]
# National Toxicology Program [NTP]
# Hypoxia-inducible factor-1 (HIF-1) is the major hypoxia-regulated transcription factor that controls cellular responses to low oxygen concentration. HIF-1 is composed of two subunits: hypoxia responsive HIF-1a and constitutively expressed HIF-1b, which is also known as aryl hydrocarbon receptor nuclear translocator. During hypoxic conditions, HIF-1a heterodimerizes with HIF-1b and translocates into the nucleus where the HIF-1 complex binds to the hypoxia-response element (HRE) and activates expression of target genes such as VEGF (vascular endothelial growth factor). The HIF-1 pathway is essential to normal growth and development, and is involved in the pathophysiology of cancer, inflammation, and ischemia.
# Using a beta-lactamase reporter-gene under control of the hypoxia response element, a cell-based assay [CellSensor(TM) HRE-bla ME-180 developed by Invitrogen Corp.] was used to measure hypoxia-induced signaling. Library compounds were measured for their ability to induce the reporter gene activity. Compounds were screened in a titration series in 1536-well format. The inducers were identified based on the AC50 values derived from the screening data.
# NCGC Assay Protocol Summary
# 2500 cells/5uL in Opti-MEM medium containing 0.5% dialyzed FBS, 0.1 mM NEAA, 1 mM sodium pyruvate and 10 mM HEPES was dispensed into 1536-well plates and cells were cultured at 37 degrees Celsius for 4-5 hours and then 23 nL of compounds or DMSO were delivered to each well using a pin tool. The plates were incubated at 37 degrees Celsius for 17 hours. 1 uL of CCF4-dye mixture was added to each well. After incubated at room temperature for 2.5 hours the plates were measured on an EnVision plate reader at Excitation 405nm, Emission1=460nm and Emission 2=530nm. The %Activity was determined from the ratio of 460nm/530nm.
row,Structure (SMILES),activation [%]
1,O=C(O)C(Br)Br,1.41
2,C=CCOCC1CO1 (stereo not given),0.302
3,[O-][Cl+]O,-0.448
4,ClCC(Cl)Cl,0.595
5,C=CCBr,0.604
6,BrCCc1ccccc1,0.265
7,O=C(O)C(Br)CBr (stereo not given),1.19
8,O=P(OCCCl)(OCCCl)OCCCl,-0.331
9,CCN(CC)N=O,0.311
10,Nc1ccc(-c2ccc(N)c(Cl)c2)cc1Cl,4.88
11,CCOC(=O)CBr,0.383
12,O=[N+]([O-])c1ccccc1O,-0.262
13,N#CC(O)c1ccccc1 (stereo not given),0.351
14,C=CC(=O)OC,0.653
15,CCCCC(CC)COC(=O)c1ccc(C(=O)OCC(CC)CCCC)c(C(=O)OCC(CC)CCCC)c1 (stereo not given),0.766
16,CC(C)OS(C)(=O)=O,0.507
17,Cc1ccc(N)c(N)c1,0.633
18,CNC(=O)O/N=C/C(C)(C)S(C)=O (stereo not given),0.544
19,Oc1cc(Cl)cc(Cl)c1,1.99
20,O=[N+]([O-])c1ccccc1CCl,0.342

row,Structure (SMILES),activation [%]
1,Nc1cc(Cl)cc(Cl)c1,-0.342
2,Oc1ccc(Cl)c(Cl)c1Cl,1.21
3,CCOS(C)(=O)=O,-0.403
4,CCOC(=O)C1OC1(C)c1ccccc1 (stereo not given),0.809
5,CCN(CC)CCO,-0.906
6,BrCC(Br)C1CCC(Br)C(Br)C1 (stereo not given),-0.0975
7,C=CCc1cc(OC)c2c(c1)OCO2,-0.745
8,BrC(Br)Br,-0.389
9,[O-][Cl+2]([O-])O,-0.418
10,O=NN1CCCCC1,0.0403
11,Cc1ccc(N)cc1N,1.2
12,Cc1coc2c1CCC(C)C2 (stereo not given),0.906
13,ClP(Cl)(Cl)(Cl)Cl,1.52
14,CCCN(CCC)c1c([N+](=O)[O-])cc(C(F)(F)F)cc1[N+](=O)[O-],0.902
15,Cc1ccc(N)cc1C,0.258
16,Clc1ccccc1,0.766
17,[N-]=[N+]=[N-],0.809
18,O=S(=O)(O)F,-0.555
19,Cc1cc(C)cc(OP(=O)(Oc2cc(C)cc(C)c2)Oc2cc(C)cc(C)c2)c1,1.93
20,O=C(O)C(Cl)Br (stereo not given),0.504
